These results are taken from PubChem BioAssay AID504329 (Southern Research Specialized Biocontainment Screening …, 2011).

Each structure is given as a SMILES string. The campaign covered roughly 340,000 compounds. About 1,000 (0.29%) were called active. Cut-off read from the data, not from the text of the source: inconclusive = inhibition above about 27% without an active follow-up result; inactive = below that. Not all results are given here. Measured potencies and affinities stand elsewhere.

The assay is described as follows: NS1A inhibition, H1N1 influenza, cell based functional assay (AID 504329). The conditions noted are these: percent inhibition, at 12.5 µM, active compounds read high.
Consider `COc1ccc(/C(=N/Nc2ncnc3ccccc23)C(=O)O)cc1`, for which the inhibition was 5.64% (inactive). To `CCOC(=O)/C(=N\Nc1ncnc2ccccc12)c1ccc(C)cc1` belongs 12.6% (inactive); to `O=C(NCc1ccccn1)Nc1cc(Cl)ccc1Cl`, -13.2% (inactive). Next, `COc1ccc(CNC(=O)Cn2cc(C(F)(F)F)ccc2=O)cc1`: -8.07% (inactive); `CC1=NN(CCC#N)C(=O)/C1=C/c1ccc(N(C)C)cc1`: 18.1% (inactive). `COc1ccc(/C=C2/C(=O)N(Cc3ccccc3)N=C2C)cc1`: the inhibition was -0.08% (inactive). On to `CN(C)c1ccc(/C=C2\C(=O)NC(=O)N(Cc3ccc(F)cc3)C2=O)cc1`, for which the inhibition is -0.15% (inactive).

With `CN(C)c1ccc(C=C2C(=O)OC(C)(C)OC2=O)cc1`, the inhibition was 0.66% (inactive). To `COc1ccc(CCC(=O)OCC(=O)Nc2ccccc2OC(F)F)cc1OC` belongs -3.13% (inactive). For `CCOC(=O)C(NC(C)=O)(Nc1ccc(S(=O)(=O)Nc2nccs2)cc1)C(F)(F)F` (stereo not given), the inhibition is -7.42% (inactive).

Consider `Cc1cccc(-n2c(O)c(C=Nc3cc(O)ccc3C)c3ccccc3c2=O)n1`, for which the inhibition is 3.61% (inactive). To `COc1cc(C2C(C(C)=O)=C(O)C(=O)N2CCN(C)C)ccc1O` (stereo not given) belongs -16% (inactive); to `O=C(COC(=O)c1n[nH]c(=O)c2ccccc12)NC1CCCCC1`, -3.19% (inactive); to `COc1cc(NC(=O)CSCc2ccc(Cl)cc2)c(C(=O)O)cc1OC`, -10.8% (inactive). Next, `O=C(Cc1n[nH]c(=O)c2ccccc12)Nc1cc(Cl)ccc1-n1cncn1`: -5.46% (inactive); `COc1ccc(C(=O)N/N=C/c2ccc(OC)c(COc3ccccc3)c2)cc1`: -10.8% (inactive); `COc1ccc(C(=O)N/N=C/c2ccc(OC)c(COc3ccc(F)cc3)c2)cc1`: -7.91% (inactive). On to `CCC(CC)NC(=O)CO/N=C/c1ccc(Cl)cc1Cl`, for which the inhibition is 2.24% (inactive). To `O=C(O)C1C2C=CC(C2)C1C(=O)NCCCN1CCOCC1` (stereo not given) belongs -16.9% (inactive); to `C[C@H](CO)N1C[C@H](C)[C@@H](CN(C)S(=O)(=O)c2cccs2)Oc2ccc(NC(=O)c3ccncc3)cc2C1=O`, -5.12% (inactive); to `CCN(CC)Cc1cc(C(=O)O)c(-c2ccccc2)o1`, -10.3% (inactive). Next, `NC(=O)C1CCN(C2=C(NS(=O)(=O)c3ccc(Br)cc3)C(=O)c3ccccc3C2=O)CC1`: 23.9% (inactive); `CC(=O)Nc1ccc(S(=O)(=O)NC2=C(N3CCN(C)CC3)C(=O)c3ccccc3C2=O)cc1`: 7.96% (inactive).

As to `CCOC(=O)C1CCN(C2=C(NS(=O)(=O)c3ccc(Cl)cc3)C(=O)c3ccccc3C2=O)CC1`, the inhibition is -27.4% (inactive). In the case of `CC1CCCN(C2=C(NS(=O)(=O)c3ccc(Cl)cc3)C(=O)c3ccccc3C2=O)C1` (stereo not given), the inhibition was 3.15% (inactive). In the case of `CCOC(=O)C1CCN(C2=C(NS(=O)(=O)c3ccc(Br)cc3)C(=O)c3ccccc3C2=O)CC1`, the inhibition is 27.6% (inactive). As to `NC(=O)C1CCN(C2=C(NS(=O)(=O)c3ccc(Cl)cc3)C(=O)c3ccccc3C2=O)CC1`, the inhibition was -27.5% (inactive).

Take `CCOC(=O)C1CCCN(c2nc3ccccc3nc2NS(=O)(=O)c2ccc(C)cc2)C1` (stereo not given): the inhibition is -25.9% (inactive).

Take `CCN1CCN(C2=C(NS(=O)(=O)c3ccc(Br)cc3)C(=O)c3ccccc3C2=O)CC1`: the inhibition is 5.79% (inactive).

On to `CCCN(CC(=O)Nc1ccccc1C)C(=O)CCNC(=O)c1ccccc1Cl`, for which the inhibition was 0.78% (inactive). Next, `O=C(c1ccccc1)N1CCCC(C(=O)N2CCc3ccccc3C2)C1` (stereo not given): -4.42% (inactive). For the molecule `Cc1ccc(C)c(NCc2n[nH]c(=S)n2-c2ccccc2)c1`, the inhibition is -0.26% (inactive). Turning to `O=C(OC(C(=O)NCC1CCCO1)c1ccccn1)c1cccs1` (stereo not given), the inhibition was -1.32% (inactive).

Consider `COc1ccc(NC(=O)COC(=O)CN2C(=O)C3CCCCC3C2=O)cc1OC` (stereo not given), for which the inhibition was -0.56% (inactive).

`CC(C)C[C@H](NC(=O)C1CCN(C(=O)[C@H](Cc2ccccc2)NC(=O)OC(C)(C)C)CC1)C(=O)O`: the inhibition was -7.8% (inactive). To `COC(=O)CCC(=O)N(CCN(Cc1ccccc1)C(=O)CCC(=O)OC)Cc1ccccc1` belongs 8.88% (inactive); to `Cc1ccc(N=Nc2c(O)[nH]c(=O)[nH]c2=O)cc1S(=O)(=O)Nc1ccc(Br)cc1`, 9.19% (inactive); to `CCc1ccc(NC(=O)CN(c2ccc(OC)cc2)S(=O)(=O)c2c(C)[nH]c(=O)[nH]c2=O)cc1`, 2.97% (inactive).

With `CN1CCN(c2ccc(S(=O)(=O)N3CCCCC3)cc2NC(=O)COc2ccc(F)cc2)CC1`, the inhibition is -7.14% (inactive).

For `CCc1ccc(C2C(C#N)=C(N)Oc3cc(N)ccc32)cc1` (stereo not given), the inhibition is 0.13% (inactive). To `COc1ccc(C2C(C#N)=C(N)Oc3c2ccc2cccnc32)cc1OC` (stereo not given) belongs -15.7% (inactive); to `COc1cc(C2C(C#N)=C(N)Oc3c2ccc2ccccc32)ccc1OCC(=O)Nc1ccc(C)cc1` (stereo not given), 1.8% (inactive); to `CCOC(=O)C1=C(C)OC(N)=C(C#N)C1c1cc2cc(C)ccc2nc1N1CCCCC1` (stereo not given), -5.59% (inactive). With `C[n+]1cccc(C2C(C#N)=C(N)Oc3c2ccc2ccccc32)c1` (stereo not given), the inhibition was -17.7% (inactive). To `CC(=O)C1=C(C)OC(N)=C(C#N)C1c1cc2cccc(C)c2nc1Cl` (stereo not given) belongs -6.22% (inactive); to `N#CC1=C(N)Oc2c(ccc3cccnc23)C1c1ccccc1` (stereo not given), 25.4% (inactive).

`COC(=O)C1=C(C)OC(N)=C(C#N)C1c1cc2cc(C)ccc2nc1Cl` (stereo not given): the inhibition was 11.8% (inactive). To `CC(C)(C)c1ccc(CN(Cc2ccccc2)C(c2ccccn2)c2nnnn2C(C)(C)C)cc1` (stereo not given) belongs 9.19% (inactive); to `C[C@H](CO)N1C[C@H](C)[C@@H](CN(C)Cc2ccc(-c3ccccc3)cc2)Oc2c(NC(=O)Cc3ccccc3)cccc2C1=O`, 11.9% (inactive); to `CC(=O)Nc1ccc(Br)cc1C(=O)C(=O)O`, 2.32% (inactive). To `C=CCc1c(C)[nH]c(=O)[nH]c1=O` belongs -3.62% (inactive). Turning to `Cc1noc(C)c1NC(=O)N(C)C[C@H]1Oc2ccc(NC(=O)NC(C)C)cc2C(=O)N([C@H](C)CO)C[C@@H]1C`, the inhibition was -14.8% (inactive). For `CCCn1c(N)c(C(=O)CSc2nnc3n2CCCCC3)c(=O)n(C)c1=O`, the inhibition is -16.1% (inactive).

As to `CC(C)CNS(=O)(=O)c1cc(C(=O)OC2CCOC2=O)c(Cl)cc1Cl` (stereo not given), the inhibition was -8.56% (inactive). With `COc1ccccc1CNc1ncccc1[N+](=O)[O-]`, the inhibition is -1.95% (inactive). To `COc1ccccc1C(CNc1ncccc1[N+](=O)[O-])N(C)C` (stereo not given) belongs -0.51% (inactive); to `CC(=O)c1ccc2c(c1)C1C(Cl)C(Sc3ccccc3[N+](=O)[O-])CC1C(C(=O)O)N2` (stereo not given), 27.9% (inactive). To `CC(=O)c1ccc2c(c1)C1C(Cl)C(Sc3ccccc3[N+](=O)[O-])CC1C(c1ccccc1)N2` (stereo not given) belongs -9.68% (inactive); to `O=C(CN1CCN(C(=O)c2ccco2)CC1)Nc1ccccc1`, 0.71% (inactive). Next, `CN(C)c1nc2c(c(=O)[nH]c(=O)n2C)n1CCCc1ccccc1`: -3.17% (inactive).

With `CCc1cccc(CC)c1NC(=O)CN(CC(=O)O)CC(=O)O`, the inhibition was 5.31% (inactive). `O=C(O)CP(=O)(O)O`: the inhibition is -2.09% (inactive). In the case of `Cn1c(=O)c2cc(S(=O)(=O)NC(C(=O)N3CCCCCC3)c3ccccc3)ccc2n(C)c1=O` (stereo not given), the inhibition was -3.38% (inactive).

Turning to `COc1ccccc1-c1cc(C(=O)NC(C)c2ccccc2)no1` (stereo not given), the inhibition is 10.7% (inactive). Next, `Cc1n[nH]c(C)c1Cc1c(F)cccc1Cl`: -22.1% (inactive); `Clc1ccc(COc2ccccn2)c(Cl)c1`: 18.9% (inactive). On to `Cc1nc(N)c(Cc2ccccc2F)c(N)n1`, for which the inhibition was -3.84% (inactive). To `CNc1cc(C(F)(F)F)nc(-c2ccccn2)n1` belongs -7.32% (inactive). To `O=C(Cc1c(F)cccc1Cl)Nc1ccccn1` belongs -10.5% (inactive); to `Nc1nc(N)c(Cc2ccc(Cl)cc2Cl)c(N)n1`, -5.28% (inactive); to `N#C/C(=C/c1ccc(-c2ccc(C(=O)O)c(Cl)c2)o1)C(=O)NCC1CCCO1` (stereo not given), 9.84% (inactive). On to `CN(CC(=O)Nc1ccncc1)S(=O)(=O)c1ccc(Cl)cc1`, for which the inhibition was 4.38% (inactive). `CC(C)S(=O)(=O)c1cnc(N2CCOCC2)nc1N`: the inhibition was -0.07% (inactive). To `Cc1cc(C(=O)CSc2nnc(N)s2)c(C)n1Cc1cccs1` belongs -7.01% (inactive); to `CCS(=O)(=O)N(CC(=O)Nc1cccc2ccccc12)c1ccc(OC)cc1`, -2% (inactive). Turning to `CC(=O)Nc1ccc(NC(=O)C(NS(=O)(=O)c2cccc3nsnc23)C(C)C)cc1` (stereo not given), the inhibition is 4.6% (inactive). Next, `c1cncc(-c2cn(C[C@H]3CC[C@@H]([C@@H]4CC[C@H](Cn5cc(-c6cccnc6)nn5)O4)O3)nn2)c1`: -3.65% (inactive); `c1cncc(-c2cn(C[C@H]3CC[C@H](Cn4cc(-c5cccnc5)nn4)O3)nn2)c1`: -19.1% (inactive).

On to `c1ccc(-c2cn(C[C@H]3CC[C@@H]([C@@H]4CC[C@H](Cn5cc(-c6ccccc6)nn5)O4)O3)nn2)cc1`, for which the inhibition is 1.07% (inactive). Regarding `Cc1ccc(-c2cn(C[C@H]3CC[C@@H]([C@@H]4CC[C@H](Cn5cc(-c6ccc(C)cc6)nn5)O4)O3)nn2)cc1`, the inhibition is 1.46% (inactive).

Consider `COc1ccc(-c2cc(C#N)nc(NN)n2)cc1`, for which the inhibition was 4.09% (inactive). To `N/C(CSc1ccccn1)=N\OCc1c(Cl)cccc1Cl` belongs -0.92% (inactive); to `Cc1ccc(CNC(=O)CSc2ccc(-c3ccco3)nn2)cc1`, 0.95% (inactive). To `CCC(=O)Nc1cc(-c2nn(CC(=O)N3CCCCC3)c(=O)c3ccccc23)ccc1N1CCOCC1` belongs -7.33% (inactive). For the molecule `C=CC[C@H]1C=C[C@@H](C(C(=O)OC)C(=O)OC)CN1C(C)=O`, the inhibition is -4.78% (inactive). Next, `COCCOC(=O)c1c(NC(=O)COC(=O)Cc2cccc(OC)c2)sc(C(N)=O)c1C`: 6.16% (inactive); `C/C(=N/NC(=O)c1cc2ccccc2cc1O)c1ccco1`: -9.07% (inactive). To `O=C(N/N=C/c1ccccn1)c1cc(Br)ccc1O` belongs -2.68% (inactive).

On to `C/C(=N\NC(=O)c1cc2ccccc2cc1O)c1cccs1`, for which the inhibition is -6% (inactive). Next, `C/C(=N\NC(=O)c1cc(Br)ccc1O)c1cccs1`: 0.04% (inactive).

By inhibition is commonly meant the relative decrease from the control value, in per cent.
